The source of these data is ChEMBL document CHEMBL3433997, “St. Jude Leishmania screening dataset” (2016).

Common to all, as to type: functional
The target of assay [1] is Solute carrier family 2, facilitated glucose transporter member 1 (Homo sapiens) (UniProt P11166). The experiment in a line: ST_JUDE_LEISH: Cytotoxicity at 2uM final concentration against transgenic Leishmania Mexicana promastigotes LmGLUT1 that are glucose transport deficient and complemented with the human glucose transporter GLUT1. Activity is measured by DNA content using SYBR green in vitro.

The target of assay [2] is Hexose transporter 1 (Plasmodium falciparum) (UniProt O97467). In words: ST_JUDE_LEISH: Cytotoxicity at 2uM final concentration against transgenic Leishmania Mexicana promastigotes LmPfHT that are glucose transport deficient and complemented with the Plasmodium falciparum hexose transporter. Activity is measured by DNA content using SYBR green in vitro.
The target in assay [3] is Glucose transporter (Leishmania mexicana) (UniProt O61059). The experiment in a line: ST_JUDE_LEISH: Cytotoxicity at 2uM final concentration against transgenic Leishmania Mexicana promastigotes LmGT2 that are glucose transport deficient and complemented with the L. Mexicana glucose transporter 2. Activity is measured by DNA content using SYBR green in vitro.

Solute carrier family 2, facilitated glucose transporter member 1 (Homo sapiens), sequence (P11166 whole entry): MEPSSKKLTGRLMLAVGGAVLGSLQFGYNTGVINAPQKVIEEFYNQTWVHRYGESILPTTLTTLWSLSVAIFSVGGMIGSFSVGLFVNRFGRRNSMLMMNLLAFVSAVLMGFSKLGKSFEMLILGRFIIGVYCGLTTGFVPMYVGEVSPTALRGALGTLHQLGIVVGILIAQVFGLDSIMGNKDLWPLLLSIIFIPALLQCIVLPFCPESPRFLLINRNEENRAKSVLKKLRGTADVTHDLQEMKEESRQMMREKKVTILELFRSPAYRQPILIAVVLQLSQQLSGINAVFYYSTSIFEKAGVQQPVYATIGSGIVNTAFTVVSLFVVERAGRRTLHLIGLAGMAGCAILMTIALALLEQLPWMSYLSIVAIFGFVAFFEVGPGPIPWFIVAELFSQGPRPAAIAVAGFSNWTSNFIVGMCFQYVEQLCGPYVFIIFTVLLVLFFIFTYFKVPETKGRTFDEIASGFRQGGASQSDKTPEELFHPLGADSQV

Regarding `CCN(CC)CCNc1ccnc2[nH]c3ccc(Cl)cc3c12`, the inhibition in assay [1] is 1.19%; in assay [2], -0.21%; in assay [3] it was -0.03%.
In the same order, the values of `CN(Cc1ccc(NC(=O)NC2CCN(C(=O)/C=C/c3ccc(Cl)c(Cl)c3)CC2)cc1)C1CCOCC1` are 1.63%, -3.08% and 3.44%.
The like results for `CCCCC(=O)N(CCOC)Cc1ccc(-c2ccc(CNCCC)cn2)cc1` were, in that order, 7.95%, 6.86% and 5.46%.
On to `O=C(Nc1cccc(CN2CCCN(Cc3ccc4c(c3)OCO4)CC2)c1)c1ccc(-c2ccccc2)cc1`, for which the inhibition in assay [1] came to 4.21%; in assay [2], 3.52%; in assay [3] it was 0.89%.
The like results for `CC(C(=O)NC1CCN(c2ccnc(Nc3ccc(F)cc3)n2)C1)c1ccc(Cl)cc1` (stereo not drawn) were, in that order, 1.1%, 0.7% and 2.7%.
Regarding `Cc1[nH]c2ccc(-c3ccccc3)cc2c(=O)c1Br`, the inhibition in assay [1] is 1.91%; in assay [2], 4.13%; in assay [3] it was -0.5%.
The like results for `O=C(/C=C/c1ccccc1)N1CCOC(CCN2CCC(c3ccccc3)CC2)(c2ccc(Cl)c(Cl)c2)C1` (stereo not drawn) were, in that order, 13.3%, 7.51% and 7.43%.
The like results for `CC1(C)N=C(N)N=C(N)N1OCc1cc2ccccc2cc1CON1C(N)=NC(N)=NC1(C)C` were, in that order, 1.9%, 1.86% and 0.5%.
In the case of `CCOc1ccc2c(=NN=Cc3c4ccccc4cc4ccccc34)cc(C)[nH]c2c1`, the inhibition was 2.42% in assay [1], 1.13% in assay [2] and 3.35% in assay [3].
In the same order, the values of `Cc1cc(OCc2ccccc2)c(OCc2ccccc2)cc1C(O)CN(C)Cc1ccccc1` (stereo not drawn) are 0.44%, 1.08% and -0.1%.
The like results for `CCN(CC)CCN(Cc1ccc(-c2ccc(C(F)(F)F)cc2)nc1)C(=O)Cn1c(SCc2ccc(F)cc2)nc(=O)c2sccc21` were, in that order, 1.92%, 1.65% and 1.84%.
In the same order, the values of `O=C(NCCc1cccc(F)c1)c1ccc(N2CCN(c3ccncc3)CC2)cn1` are 8.21%, 4.37% and 6.9%.
Take `COc1cc(NC(=O)c2cccs2)c(C(=O)NCc2ccc(C)cc2)cc1OC`: the inhibition is 5.62% in assay [1], 4.22% in assay [2] and 7.02% in assay [3].
The like results for `COc1ccc(C(=O)CCC(=O)N(Cc2ccc(-c3ccc(CNCCc4ccccc4)cn3)cc2)C(C)CN(C)C)cc1F` (stereo not drawn) were, in that order, 2.12%, 1.14% and 0.82%.
The like results for `COc1cc(NC(=O)CCCCCCCN2CCN(C)CC2)c2ncccc2c1` were, in that order, 5.39%, 3.78% and 1.09%.
Take `N#Cc1ccc2c(c1)CCN(CCC1CCC(NC(=O)Nc3cnc4ccccc4c3)CC1)C2` (stereo not drawn): the inhibition in assay [1] was determined as 2.8%; in assay [2], 3.15%; in assay [3], 2.03%.
Consider `CNC(=O)c1cnc(Nc2ccc(N3CCOCC3)cc2)nc1Nc1cccc(OC)c1`, for which the inhibition is -0.53% in assay [1], -1.08% in assay [2] and -2.23% in assay [3].
In the same order, the values of `COc1ccc(-c2cncc(-c3ccc(OC)c(OC)c3)n2)cc1OC` are 2.76%, 2.56% and 3.88%.
In the same order, the values of `FC(F)(F)c1ccc2c(C=Cc3ccncc3)c[nH]c2c1` are 3.67%, 3.37% and 4.76%.
In the same order, the values of `N#Cc1ccc(C(=O)Nc2cc(-c3cccc(O)c3)cc3[nH]ncc23)cc1` are 2.57%, 2.33% and 0.89%.
For `CCN(CC)CCN(Cc1ccc(-c2ccc(C(F)(F)F)cc2)cc1)C(=O)Cn1c(CCc2cccc(F)c2F)nc(=O)c2cc(F)c(F)cc21`, the values for the inhibition in assay [1], in assay [2] and in assay [3] were 9.33%, 7.63% and 9.47%, respectively.
The like results for `C[C@H](Cc1ccc(OCCCCCCOc2ccc(C[C@@H](C)NC(=O)[C@H](O)c3cccc(Cl)c3)cc2)cc1)NC[C@H](O)c1cccc(Cl)c1` were, in that order, 7.21%, 5.41% and 4.7%.
Consider `COc1cc(NC(=O)/C=C/c2ccc(-c3ccccc3)cc2)ccc1OCCN(C(C)C)C(C)C`, for which the inhibition in assay [1] stood at 60.5%; in assay [2] it was 55.8%; in assay [3], 23.4%.
In the same order, the values of `COc1ccc2cc(-c3nc(-c4c(Cl)cccc4Cl)[nH]c3-c3ccnc(NCCC4CCCN4C)c3)ccc2c1` (stereo not drawn) are 29.7%, 12.8% and 8.98%.
The like results for `COC(=O)[C@@H](NC(=O)[C@H](CC(C)C)Nc1ccc(C#N)c2ccccc12)c1ccc(O)cc1` were, in that order, 1.02%, 0.76% and -2.23%.
In the case of `COc1cc(NC(=O)c2ccc(-c3ccccc3)cc2)ccc1OCCCN1CCC(c2ccccc2)CC1`, the inhibition was found to be 0.2% in assay [1], 2.26% in assay [2] and 2.91% in assay [3].
The like results for `CC(C)(C)c1cc(NC2CC2)nc(-c2ccccn2)n1` were, in that order, 1.4%, 3.18% and 4.03%.
In the same order, the values of `COc1ccc2c(NN=Cc3cccnc3)ccnc2c1` are 0.4%, 2.02% and -0.33%.
The like results for `COc1ccc(-c2cccc(NC(=O)c3ccc(Cl)cc3)c2)cc1CNC(C)C` were, in that order, 3.8%, 2.1% and -1.5%.
Consider `CCOC(=O)c1nc(-c2ccccc2)[nH]c1NC(=S)NC1CCCCC1`, for which the values for the inhibition in assay [1], in assay [2] and in assay [3] were -0.61%, -0.88% and -6.59%, respectively.
The like results for `Cc1ccc(NC(=O)Nc2cccc(Cl)c2)cc1-c1ccc(C(=O)Nc2ccncc2)cc1` were, in that order, -1.84%, -1.56% and -1.5%.
The like results for `CCOC(=O)Cn1ccc2c(NCc3ccccc3)nc(C)nc21` were, in that order, 0.48%, 1.38% and 2.53%.
The like results for `COc1ccc(CNC2CCN(C)CC2)cc1-c1ccc(S(=O)(=O)NCc2ccccc2)s1` were, in that order, 9.42%, 11.8% and 11.2%.
In the case of `Cc1cc2nc(-c3ccc(/C=C/C(=O)NC4CCN(Cc5ccccc5)CC4)cc3)[nH]c2cc1C`, the inhibition in assay [1] was 0.58%; in assay [2], -0.75%; in assay [3], -2.3%.
As to `N#Cc1ccc(NC(=O)Nc2ccc(OC(F)(F)F)cc2)cc1`, the results for the inhibition in assay [1], in assay [2] and in assay [3] were 2.17%, 1.59% and -0.05%, respectively.
As for `COc1cc(Cc2cnc(N)nc2N)cc(OCC(C)(C)C(=O)O)c1OC`, the inhibition was -1.6% in assay [1], -1.08% in assay [2] and -0.23% in assay [3].

In general, inhibition refers to the change of the read-out against control, counted positive when it falls.
